Data on 52 compounds can be found in PubChem BioAssay AID602393 (Broad Institute, 2012).

Screen size: about 350,000 compounds; about 7,000 (2%) were called active. The full list was thinned out, with actives kept by preference. A number with no mark means an inactive call. Cut-off read from the data, not from the text of the source: active = activation above about 40%; inconclusive = no clear call, values can overlap the other calls; inactive = below that.

The assay is described as follows: raisers of Bmi1 knock-in reporter signal – mouse ES cells, Bmi1 luciferase knock-in, single point, esBAF inhibitor project, primary screen (AID 602393).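 Note: 0% = median of the plate's neutral control wells and 100% = double that signal; a rise in the Bmi1 reporter signal indicates esBAF inhibition.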 The conditions noted are these: 24 h, at 12.5 µM, stronger effect = higher value, 100% = twice the neutral-well signal.
`Cc1ccc(Cc2c(-c3ccccc3)nc3ccc(Cl)cn23)cc1`: the reporter increase was 21%. With `O=C(Nc1cccc(Cl)c1)N1C[C@@H]2[C@H](c3ccccc31)[C@H](CO)N2C(=O)C1CC1`, the reporter increase was -2.51%.

On to `COc1ccccc1/C=C/C(=O)NC(=S)N1CCOCC1`, for which the reporter increase is 44.4% (active).

With `Cc1cc(OCc2cc(C(=O)NCc3cc(C(C)C)no3)no2)cc(C)c1Cl`, the reporter increase was 81.9% (active). In the case of `C[C@@H]1CN([C@H](C)CO)C(=O)c2cc(-c3ccncc3)cnc2O[C@H]1CN(C)C`, the reporter increase was 2.47%. On to `COc1ccc(N=Cc2c(O)[nH]c3ccccc23)cc1OC`, for which the reporter increase is 73.5% (active).

Turning to `O=C(/C=C/c1ccco1)NC(=S)Nc1ccccc1Br`, the reporter increase is 12.7%. In the case of `COc1ccc(S(=O)(=O)Nc2ccc3c(c2)C(=O)N([C@@H](C)CO)C[C@@H](C)[C@H](CN(C)Cc2ccc(C(F)(F)F)cc2)OCCCC[C@@H](C)O3)cc1`, the reporter increase is -1.52%.

Take `O=C(Nc1n[nH]c(C(F)(F)F)n1)c1cccs1`: the reporter increase is -2.17%. `O=C(NCCCn1ccnc1)c1cc(Br)c(Br)s1`: the reporter increase was -10.5%. As for `CO[C@H]1CN(C)C(=O)c2ccc(NC(=O)Nc3ccc4c(c3)OCO4)cc2OC[C@H](C)NC[C@H]1C`, the reporter increase is 37%. For `CS(=O)(=O)N1CCc2cc(C(=O)Nc3ccccc3)ccc21` the value was 47.5% (active); for `Cc1ccn(CCC(=O)N2c3ccccc3CC2C)n1` (configuration not stated), 0.95%; for `Cc1ccc(-c2csc(NC(=O)c3cccs3)n2)cc1`, 53.5% (active).

For `O=C(c1ccccc1)N1CCN(c2cc(-c3ccccc3)nc3cc(-c4cccc(Cl)c4)nn23)CC1`, the reporter increase was -1.84%. Regarding `O=C(c1cc(-c2cccc(O)c2)on1)N1CCc2ccccc2C1`, the reporter increase is 10.2%. Turning to `COCC#Cc1cnc2c(c1)C(=O)N([C@H](C)CO)C[C@H](C)[C@H](CN(C)Cc1ccc(-c3ccccc3)cc1)O2`, the reporter increase is -4.32%. Then `CCCNC(=O)[C@H]1[C@H](CO)[C@H]2Cn3c(ccc(C4=CCCC4)c3=O)[C@H]2N1C(=O)CC`, with -0.965%.

With `Cc1ccccc1NC(=S)NC(=O)Cc1ccc(Cl)cc1`, the reporter increase was 5.51%.

As for `Nc1cc(N)nc(SCc2ccc(Cl)cc2)n1`, the reporter increase was 33.3%.

`COc1ccc(S(=O)(=O)N(C)C[C@H]2OCCCC[C@@H](C)Oc3ccc(NS(=O)(=O)c4ccc(C)cc4)cc3C(=O)N([C@@H](C)CO)C[C@@H]2C)cc1`: the reporter increase is 7.8%. Regarding `C[C@H](NC(=O)C[C@H]1C=C[C@H](NS(=O)(=O)c2cccc(F)c2)[C@@H](CO)O1)c1ccccc1`, the reporter increase was -4.57%.

Consider `O=C(OCc1ccccc1F)c1ccc2c(c1)OCCO2`, for which the reporter increase was 58.2% (active).

Turning to `COc1ccccc1N1CCN(/N=C/c2ccc(O)cc2O)CC1`, the reporter increase is 60.9% (active). Regarding `CCOC(=O)c1ccc(NC(=O)Cc2cccs2)cc1`, the reporter increase was 49.7% (active). `Cc1c(C(N)=O)sc2ncn(CCOc3ccccc3)c(=O)c12`: the reporter increase was 16.1%.

In the case of `Cc1nnc(NC(=O)c2ccc3nccnc3c2)s1`, the reporter increase is 16.2%.

Take `Cc1ccc(S(=O)(=O)N2C[C@H](O)COC[C@@H]3O[C@@H](CC(=O)NCC4CCCCC4)CC[C@H]32)cc1`: the reporter increase is -0.379%. Turning to `CCCNC(=O)N(C)C[C@H]1Oc2cc(-c3ccncc3)ccc2S(=O)(=O)N([C@H](C)CO)C[C@H]1C`, the reporter increase is 0.442%.

As to `COc1cc(OC)cc(-c2cc3ccc(F)cc3cn2)c1`, the reporter increase is 58.7% (active). On to `C[C@@H]1CCCCO[C@@H](CN(C)C(=O)C2CCCCC2)[C@H](C)CN([C@H](C)CO)C(=O)c2cc(NC(=O)CCC(F)(F)F)ccc2O1`, for which the reporter increase was 15.7%. For the compound `O=C(COC(=O)c1ccc(F)cc1)Nc1ccc2c(c1)OCO2`, the reporter increase is 1.17%.

Take `CCC(=O)N1C[C@@H](C)[C@H](OC)CN(C)C(=O)c2ccc(NC(=O)C3CCOCC3)cc2OC[C@@H]1C`: the reporter increase is -3.82%. For the compound `CCNC(=O)C[C@@H]1CC[C@H]2[C@@H](COC[C@@H](O)CN2C(=O)c2cc(Cl)cc(Cl)c2)O1`, the reporter increase was -3.54%. For `CCCNC(=O)NC[C@H]1[C@H](c2ccc(C3=CCCCC3)cc2)[C@H](CO)N1C(C)=O`, the reporter increase is -2.67%. In the case of `CCCC#Cc1cnc2c(c1)C(=O)N([C@@H](C)CO)C[C@@H](C)[C@@H](CN(C)C(=O)c1ccccc1)O2`, the reporter increase is -1.26%. For `CCCNC(=O)C[C@H]1C[C@@H]2c3cc(NC(=O)c4ccc5c(c4)OCO5)ccc3O[C@@H]2[C@@H](CO)O1` the value was 0.264%. `Cc1cccc(-c2nc3ccc(C(=O)NCCN4CCN(C)CC4)cc3nc2-c2cccc(C)c2)c1`: the reporter increase was -7.08%. `O=C(CCN1CCCCC1)N[C@@H]1C=C[C@@H](CC(=O)N2CCC(Cc3ccccc3)CC2)O[C@H]1CO`: the reporter increase was 9.59%. With `CSc1ccc(CNC(=O)c2ccc(NC(=O)C3=CSCCO3)cc2)cc1`, the reporter increase is 15.9%.

`C/C=C/c1ccc([C@H]2[C@@H](CO)N(C(C)=O)[C@H]2CN(C)S(C)(=O)=O)cc1`: the reporter increase was -4.53%. With `C/C=C/c1ccc([C@H]2[C@@H](CO)N(C(C)=O)[C@H]2CNC(=O)c2ccncc2)cc1`, the reporter increase is 2.82%. On to `CO[C@H]1CN(C)C(=O)c2cc(NC(=O)Nc3c(C)noc3C)ccc2OC[C@@H](C)N(CCC(F)(F)F)C[C@H]1C`, for which the reporter increase is -21.9%.

As for `O=C(CSCc1ccc(Cl)cc1)N1CCN(Cc2ccc3c(c2)OCO3)CC1`, the reporter increase is -7.9%. On to `CCCNC(=O)Nc1ccc2c(c1)OC[C@@H](C)N(CC1CCCC1)C[C@@H](C)[C@H](OC)CN(C)C2=O`, for which the reporter increase was 6.43%. Turning to `N#CCC(=O)NC(=O)NCC1CC1`, the reporter increase was 6.44%. For `C/C=C/c1ccc2c(c1)O[C@@H](CN(C)S(C)(=O)=O)[C@@H](C)CN([C@H](C)CO)S2(=O)=O` the value was -0.163%. On to `Cc1ccc(OCc2cc(C(=O)N(C)CCc3ccccc3)no2)cc1C`, for which the reporter increase is 71.6% (active).

For `COc1ccc(N=C(C)c2sc3ccccc3c2O)cc1`, the reporter increase is 50.4% (active). Regarding `CO[C@@H]1CN(C)C(=O)c2cc(NC(=O)C3CCC3)ccc2OC[C@H](C)N(Cc2ccccn2)C[C@H]1C`, the reporter increase is 1.86%. As for `C=CCN1C(=O)C(Cc2cccc(Cl)c2)S/C1=N/N=C/c1ccco1` (configuration not stated), the reporter increase is -2.3%. On to `COc1ccc(S(=O)(=O)Nc2ccc3c(c2)C(=O)N([C@@H](C)CO)C[C@H](C)[C@@H](CN(C)C(=O)c2ccccc2)OCCCC[C@H](C)O3)cc1`, for which the reporter increase was -1.88%.
